This is one part of a sample in which hits are shown more often than they occur.
ERp5 block = blocks human ERp5 reductase activity on insulin | inhibition, % at 9.99 µM | ERp5 insulin aggregation, absorbance 650 nm, 90 min | actives 0.05% (n = 350,000) | AID 651711;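 active = mean replicate inhibition above about 25%, with every replicate also reaching it, limit read from the data, passing the limit was not always enough; inconclusive = only one of those two criteria met; inactive = neither criterion met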
Target sequence (Q15084 whole entry, looked up): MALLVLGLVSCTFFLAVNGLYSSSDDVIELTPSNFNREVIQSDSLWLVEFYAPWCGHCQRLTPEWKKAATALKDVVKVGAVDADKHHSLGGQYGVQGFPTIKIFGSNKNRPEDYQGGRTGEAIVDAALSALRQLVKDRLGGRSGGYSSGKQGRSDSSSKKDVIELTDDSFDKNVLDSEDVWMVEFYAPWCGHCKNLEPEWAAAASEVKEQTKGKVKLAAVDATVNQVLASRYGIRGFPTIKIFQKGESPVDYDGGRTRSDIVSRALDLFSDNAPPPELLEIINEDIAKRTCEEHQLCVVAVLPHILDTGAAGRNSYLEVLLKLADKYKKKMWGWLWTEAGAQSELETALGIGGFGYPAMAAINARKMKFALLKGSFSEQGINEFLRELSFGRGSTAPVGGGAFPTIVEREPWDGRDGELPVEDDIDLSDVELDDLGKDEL
PDI turbidity = PDI (human) enzyme inhibition. inhibition, % at 10 µM. P07237. PDI insulin aggregation turbidity, A650, 90 min. actives 0.052% (n = 350,000);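 active = mean inhibition across replicates of 30% or more, whatever share of single replicates reach that level; inconclusive = mean inhibition below 30% while every single replicate reaches 30%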
ALR inh = blocks human ALR sulfhydryl oxidase activity | AID 485317 | actives 3.8% (n = 290,000) | purified ALR, DTT oxidation, H2O2 HRP-luminol luminescence | inhibition, % (no concentration beside the values) | P55789;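 active = mean replicate inhibition above about 79%, with every replicate also reaching it, limit read from the data; inconclusive = only one of the two criteria met; inactive = mean below limit and not every replicate reaching it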
ARNT TACC3 PPI = ARNT/TACC3 interaction disruption; Q9Y6A5; AID 623870; actives 0.66% (n = 390,000); inhibition, % at 9.99 µM; AlphaScreen His-ARNT PAS-B/GST-TACC3 binding, luminescence; TACC3 fragment carries E629A point mutation;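 active = mean inhibition of replicates at least 50% and at least half of replicates each reaching 50%; inconclusive = half or more replicates reach 50% but mean below 50%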;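 note: 0% = complete ARNT plus TACC3 wells and 100% = ARNT alone without TACC3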
CendR NRP1 mod = alters CendR peptide binding to human NRP-1; actives 0.85% (n = 360,000); FAM-RPARPAR peptide binding to NRP-1, fluorescence polarization; inhibition, % at 25 µM; O14786;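 active = inhibition or corrected inhibition above about 18%, plus a signal ratio from 0.5 to 1.5, limit read from the data, passing the limit was not always enough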
PglD DTNB = inhibitors of Campylobacter jejuni PglD acetyltransferase; actives 0.098% (n = 360,000); purified PglD enzyme, DTNB colorimetric CoA detection; inhibition, % at 12.5 µM; in the data active = inhibition above about 16%, passing the limit was not always enough; inconclusive = no clear call, values can overlap the other calls
* = called active by the depositor; ? = inconclusive; . = not tested or not shown.

SMILES	ERp5 block	PDI turbidity	ALR inh	ARNT TACC3 PPI	CendR NRP1 mod	PglD DTNB
CC(=O)Nc1cccc(NC(=O)c2cccc(-c3ccc(O)cc3)c2)c1	-1.0	-4.2	98.5*	1.3	3.2	.
CCCCC(O)(CCCC)C(=O)NN(C(=O)OC)c1ccccc1	5.3	-13.2	-8.4	-3.7	31.4*	2.0
Cc1sc2nc(CSC(C)C(=O)Nc3cc(S(C)(=O)=O)ccc3Cl)[nH]c(=O)c2c1C (stereo unspecified)	-4.9	-1.0	98.4*	-12.3	-44.8	-5.9
Cc1c(O)c(=O)n(-c2ccccc2)n1C	-3.9	-0.1	18.9	-6.2	-6.1	6.5
CCCCCc1cc(=O)oc2c(C(CCN3CCCCC3)c3ccc(OC)cc3)c(OC)cc(OC)c12 (stereo unspecified)	-1.9	2.6	.	14.3	26.4*	-5.0
COc1ccc2c3c(n(C)c2c1)[C@@H](CO)N(Cc1ccccc1Cl)CC31CCN(C(=O)CN(C)C)CC1	0.3	.	.	.	.	.
CNC[C@@H]1Oc2ccc(NC(=O)Cc3cn(C)c4ccccc34)cc2C(=O)N([C@H](C)CO)C[C@@H]1C	0.0	.	.	0.5	.	1.9
CCCN1[C@@H]2c3ccc(-c4ccccc4F)c(=O)n3C[C@H]1[C@H](CO)[C@H]2C(=O)NCC	4.1	.	.	-0.1	.	-5.6
c1ccc(Nc2nc(CSc3ncn[nH]3)cs2)cc1	1.3	-6.2	93.6*	-4.9	-20.5	.
COc1ccc(S(=O)(=O)N(C)C[C@@H]2Oc3c(NS(=O)(=O)c4cn(C)cn4)cccc3C(=O)N([C@H](C)CO)C[C@@H]2C)cc1	-7.6	.	.	.	.	-0.2
COc1cccc(CN2CC3(CCN(Cc4ccccn4)CC3)c3c([nH]c4cc(OC)ccc34)[C@H]2CO)c1	-6.5	.	.	.	.	.
O=C(O)CN1C(=O)/C(=C\c2cc(Br)ccc2OCc2ccc([N+](=O)[O-])cc2)SC1=S	-0.1	-2.1	82.7*	36.8	-65.5	-3.3
CCc1ccc(S(=O)(=O)/N=C2\C=C(Nc3cccc(C(=O)O)c3)C(=O)c3ccccc32)cc1	0.4	1.6	69.0	68.5*	40.7*	0.0
CC(C)Nc1nc(NC(C)C)nc(N(C)N)n1	.	-2.9	0.8	59.2*	19.3	.
Cc1cc(C)cc(NC(=O)CN2CCN(c3ccccc3)CC2)c1	-6.8	10.6	21.8	5.0	-3.9	-0.7
O=C(N/N=C/c1c(O)n(-c2ccc(Cl)cn2)c(=O)c2ccccc12)C1CC1	.	-3.6	94.8*	68.0*	-36.3	.
O=C(C[C@@H]1C[C@H]2c3cc(NC(=O)C4CCOCC4)ccc3O[C@H]2[C@H](CO)O1)NCc1ccc(Oc2ccccc2)cc1	1.3	.	.	3.6	.	-1.6
O=C(/C=C/c1ccccc1)N/C(=C/c1ccccc1)C(=O)Nc1ccc(C(=O)O)cc1	5.0	1.8	87.4*	-3.4	-12.1	0.8
Cc1ccc(S(=O)(=O)Nc2ccc(C(=O)N3CCOCC3)cc2)cc1	-1.0	-13.1	-6.9	-7.8	-0.8	4.6
CCc1ccc(-c2cc3c(=O)n(CC(=O)NCCCN4CCN(CC)CC4)nc(C)n3n2)cc1	-3.2	6.0	33.5	-0.1	24.1*	-5.9
O=C(N/N=C/c1ccccc1)c1cc[n+]([O-])cc1	3.4	5.1	.	4.9	-3.2	.
Cc1ccccc1NC(=O)CSc1nnc(C)c2ccccc12	1.6	6.6	96.3*	1.5	8.0	4.8
Oc1ccc(/C=N/Nc2cc(N3CCOCC3)nc(N3CCOCC3)n2)cc1	.	8.3	100.2*	4.1	7.6	-0.6
CO[C@@H]1CN(C)C(=O)c2cc(NC(=O)CC(F)(F)F)ccc2OC[C@@H](C)N(C(=O)C2CCCC2)C[C@H]1C	1.0	.	.	1.9	.	-0.2
CCc1ccc2c(c1)[C@H]1OCC[C@H]1[C@@H](c1cccs1)N2	.	-2.2	97.3*	1.5	-0.2	.
C[C@@H]1CN([C@H](C)CO)C(=O)c2cc(NS(=O)(=O)c3ccccc3)ccc2O[C@@H](C)CCCCO[C@@H]1CN(C)C(=O)Cc1ccccc1	-0.7	.	.	1.4	.	3.8
CCCCNC(=O)CSc1nc(O)cc(=O)n1C1CCCC1	0.3	10.1	.	8.0	-4.3	-1.3
CC(=O)Nc1ccc(NC(=O)c2c(C)noc2C)cc1	-2.1	1.5	1.2	-2.0	16.2	0.2
CCOC(=O)N1CCN(C(=O)CSCC(=O)Nc2nc(-c3ccc4c(c3)OCO4)cs2)CC1	.	2.1	99.0*	0.8	-0.5	1.7

Screens from PubChem BioAssay.
